Source: PubChem (NMMLSC)
In the library only some 1.3% were active in any assay of this set; here they are far more common.
Efflux pump mplx – antifungal efflux pump inhibition, Nile Red retention. S. cerevisiae Candida pump triplex. inhibition, % at 10 µM. 0.44% of 330,000 active. AID 485275;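 active means plate passing quality check with inhibition over a set limit, or well fluorescence over plate mean plus 4 SD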;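 further: Nile Red retained in pooled yeast measured as flow cytometry median fluorescence; 0% = buffer negative control and 100% = Enniatin B positive control; higher means more Nile Red kept so more efflux inhibition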
CIT2 TOR yeast – modulators of TOR pathway CIT2-GFP in S. cerevisiae | 0.065% of 320,000 active | AID 2029 | S. cerevisiae CIT2-GFP strain, flow cytometry, 3 h; 100 means same as DMSO wells | GFP response vs DMSO, % at 10 µM;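 active means GFP response relative to DMSO above a set limit, near the screen mean plus 3 SD, cut at about 150% in these data; inconclusive means Fewer than 70 cells measured for a yeast strain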;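 further: ratio of well median GFP fluorescence to mean of DMSO wells on the plate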
AGP1 TOR yeast – alters AGP1-GFP fluorescence in TOR pathway yeast screen | 0.02% of 320,000 active | S. cerevisiae AGP1-GFP multiplex flow cytometry, 3 h; GFP as percent of DMSO wells | GFP response vs DMSO, % at 10 µM;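 active means GFP response relative to DMSO above a set limit, near screen average plus 3 SD, cut at about 150% in these data; inconclusive means fewer than 70 cells counted for the yeast strain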;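 further: median GFP channel fluorescence of the gated AGP1 strain per well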
LAP4-GFP MLPCN – alters LAP4-GFP fluorescence in TOR pathway yeast screen | AID 2023 | GFP response vs DMSO, % at 10 µM | 0.34% of 320,000 active | S. cerevisiae LAP4-GFP multiplex, flow cytometry GFP, 3 h; median GFP as percent of DMSO wells;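 active means GFP response vs DMSO above a set limit, about the screen mean plus 3 SD, cut at about 150% in these data; inconclusive means under 70 cell events counted for the yeast strain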
RPL19A-GFP yeast – alters RPL19A-GFP fluorescence in TOR pathway yeast screen; S. cerevisiae RPL19A-GFP strain, flow cytometry, 3 h; stronger effect = lower value; percent response vs DMSO, % at 10 µM; 0.3% of 330,000 active; AID 2025;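 active means percent response vs DMSO below 50%; inconclusive means fewer than 70 events counted for the yeast strain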;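 further: median channel GFP fluorescence of the barcoded RPL19A-GFP strain; ratio of sample median GFP to plate DMSO average so 100% = DMSO; lower means less RPL19A-GFP as with rapamycin TOR inhibition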
MEP2 TOR yeast – modulators of TOR pathway MEP2-GFP in S. cerevisiae. S. cerevisiae MEP2-GFP strain, flow cytometry GFP, 3 h; 100% = DMSO control level. GFP response vs DMSO, % at 10 µM. 0.51% of 330,000 active. AID 2016;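 active means GFP response versus DMSO above a set limit, roughly screen mean plus 3 SD, cut at about 180% in these data; inconclusive means fewer than 70 cells counted for a yeast strain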;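 further: median GFP fluorescence of the barcode-gated MEP2-GFP cells per well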
Numbers without * were called inactive; u = inconclusive; x = no result given; [ ] = another dose, or the depositor's remark.

SMILES | Efflux pump mplx | CIT2 TOR yeast | AGP1 TOR yeast | LAP4-GFP MLPCN | RPL19A-GFP yeast | MEP2 TOR yeast
COc1ccc(C2(CNC(=O)C(=O)Nc3ccc(C)cc3)CCOCC2)cc1 | 0.0 | 96.7 | 94.4 | 97.7 | 99.4 | 101.0
C#CCNC(=O)C1=C[C@H](c2ccc3c(c2)OCO3)[C@@H](CCCO)[C@H](OCC)O1 | -0.1 | u | u | 75.4 | 45.6*[may fluoresce violet] | 300.0*[may fluoresce violet]
O=C(NCCc1ccccc1)C(c1ccccc1F)N(C(=O)c1csnn1)C1CC1 (stereo not given) | -0.3 | u | u | 61.9 | 38.5*[may fluoresce violet] | 216.6*[may fluoresce violet]
Cc1ccc(OC2CCN(C(=O)C3CCC(=O)N(C4CC4)C3)CC2)cc1 (stereo not given) | 0.0 | 86.9 | 92.4 | 79.5 | 92.9 | 77.4
CCOC(=O)C1CCN(Cc2cc(Cl)c3ccccc3c2O)CC1 | 0.2 | 78.3 | 92.5 | 126.3 | 101.8 | 104.2
CCC(c1nc2ccccc2c(=O)n1-c1nc2ccccc2s1)N1C(=O)c2ccccc2C1=O (stereo not given) | 4.2 | 93.8 | 84.4 | 78.9 | 103.2 | 99.5
Cc1ccc2[nH]c(=O)c(CN(C(=O)c3cccc([N+](=O)[O-])c3)C(C)C)cc2c1 | -0.2 | 103.6 | 104.6 | 103.4 | 98.9 | 98.6
CCOc1ccc(NC(=O)CN(C)C(=O)CCNC(=O)c2ccccc2Cl)cc1OCC | 0.1 | 85.6 | 88.4 | 87.7 | 90.8 | 93.9
Cc1ccc(CCN2CC(C(=O)NCCCN(C)Cc3ccccc3)CC2=O)cc1 (stereo not given) | 0.0 | 100.1 | 99.0 | 85.8 | 96.8 | 188.2*
COCCCNC(=O)Cc1ccc(S(=O)(=O)N2CCOCC2)s1 | 0.0 | 87.2 | 95.7 | 102.1 | 97.1 | 92.8
O=C(CCCc1ccccc1)N=C1SC2CS(=O)(=O)CC2N1c1ccccc1 (stereo not given) | 0.0 | 98.0 | 104.0 | 102.5 | 96.0 | 99.5
CCCCN(CCCC)CCCOC(=O)c1ccc(N)cc1 | 0.1 | 86.6 | 90.7 | 183.4* | 79.8 | 93.0
Cc1ccc(C(=O)Nc2cccc(C(=O)O)c2)cc1S(=O)(=O)N1CCOCC1 | -0.1 | 107.5 | 107.6 | 99.8 | 99.7 | 110.7
Cc1cccc(NC(=O)N2CCC(C(=O)c3ccc(F)cc3)CC2)c1 | 0.2 | 98.4 | 94.1 | 93.5 | 100.8 | 103.6
CCN(CC)CCN(Cc1cc2cc3c(cc2[nH]c1=O)OCCO3)C(=S)NCCCOC | 0.0 | 108.0 | 108.5 | 115.0 | 113.4 | 117.6
CC1(C(=O)OCc2cc(=O)n3cc(Br)ccc3n2)CC1(Cl)Cl (stereo not given) | 0.8 | 59.4 | 87.5 | 164.2* | 83.5 | 89.9
O=c1oc2ccccc2n1Cc1ccccc1F | -0.3 | 122.7 | 100.7 | 97.6 | 110.3 | 106.5
COc1cc(C2N(c3ccccc3)CCN2c2ccccc2)ccc1OC(C)=O | 0.2 | 83.2 | 77.8 | 91.7 | 96.4 | 99.3
Cc1cccc(C)c1NC(=O)C1(N(Cc2ccco2)C(=O)c2ccccn2)CCCC1 | 0.1 | u | x | 105.8 | 60.1 | 276.6*[may fluoresce violet]
CNC[C@@H]1Oc2ccc(NC(=O)Nc3c(C)noc3C)cc2CC(=O)N([C@H](C)CO)C[C@H]1C | 0.2 | 98.8 | 91.9 | 87.0 | 92.3 | 85.6
Cc1ccn2cc(CCNS(=O)(=O)c3ccc(F)c(C(F)(F)F)c3)nc2c1 | -0.2 | 100.1 | 97.5 | 99.2 | 93.8 | 97.9
COc1cc([N+](=O)[O-])cc(/C=C2/SC(=S)N(Cc3ccccc3)C2=O)c1O | 3.0* | 102.6 | 94.4 | 79.6 | 112.1 | 102.2
CN1CCN(CCCCOc2ccccc2C=O)CC1 | -0.1 | 79.7 | 92.6 | 162.8* | 103.4 | 104.2
COCC(=O)N[C@@H]1c2ccccc2CC[C@@H]1OCc1ccccc1 | -0.1 | x | x | x | x | x
COc1ccc(-n2nc3c(N4CCC(C(=O)N5CCC(C)CC5)CC4)nnc(C)c3c2C)cc1 | 0.4 | u | u | 69.2 | 50.7 | 257.9*[may fluoresce violet]
SMILES | Efflux pump mplx | CIT2 TOR yeast | AGP1 TOR yeast | LAP4-GFP MLPCN | RPL19A-GFP yeast | MEP2 TOR yeast
O=C1/C(=C\c2cc(Br)cc(Br)c2O)SC(=S)N1Cc1ccccc1 | 1.5* | 102.2 | 95.2 | 100.0 | 103.2 | 112.1
c1ccc(CNc2cnccn2)cc1 | -0.1 | 97.9 | 97.0 | 97.7 | 96.8 | 98.0
Cc1cccc(NC(=O)CS(=O)(=O)c2cn(CC(=O)N3CCOCC3)c3ccccc23)c1 | 0.1 | u | u | 69.6 | 42.5*[may fluoresce violet] | 187.1*[may fluoresce violet]
CC1CCCN(S(=O)(=O)c2ccc(Cl)s2)C1 (stereo not given) | -0.1 | u | 21.9 | 84.0 | 53.9 | 315.8*[may fluoresce violet]
CCOc1c(Br)ccc2c1sc1nc[nH]c(=O)c12 | -0.2 | 105.2 | 26.8 | 105.3 | x | 182.9*
COc1cc(C2c3c(oc4ccccc4c3=O)C(=O)N2CCN2CCOCC2)cc(OC)c1OC (stereo not given) | 0.0 | 99.8 | 101.1 | 103.2 | 99.0 | 104.7
Cn1nnnc1N=N/C(=N/Nc1ccccc1)c1ccccc1 | -0.2 | 86.5 | 98.4 | 150.5* | 95.8 | 94.9
CC(=O)c1cccc(N(C(=O)c2csnn2)C(C(=O)NC2CCCC2)c2ccccc2)c1 (stereo not given) | -0.1 | 95.3 | 94.6 | 97.9 | 102.1 | 100.9
Cc1ccccc1NC(=O)N1CCNC(=O)C1CC(=O)Nc1cc(Cl)ccc1Cl (stereo not given) | -0.2 | 159.0*[may fluoresce green] | 118.3 | 103.1 | 94.1 | 109.4
Clc1cc(Sc2ccc(Br)cc2)nnc1-c1ccccc1 | -0.1 | 83.3 | 104.5 | 110.7 | 100.4 | 103.7
NS(=O)(=O)c1ccc(N2N=C(c3ccc(Br)cc3)CC2c2ccc(F)cc2)cc1 (stereo not given) | 0.2 | u | u | 62.6 | 37.3*[may fluoresce violet] | 169.3
CC1(C)Cc2cccc(OCC(=O)Nc3ccccc3N3CCOCC3)c2O1 | -0.1 | u | u | 103.0 | 15.7*[may fluoresce violet] | u
COC(=O)c1ccc(C)c(NC(=O)CCn2[nH]c(=O)ccc2=O)c1 | 0.2 | 95.5 | 91.7 | 97.3 | 96.1 | 100.7
Cc1[nH]c2ccccc2c1C(=O)C(C)OC(=O)C1CCC1 (stereo not given) | 0.2 | 63.8 | 57.3 | 189.1* | 67.8 | 102.7
O=C(Nc1cccc(-c2ccc(N3CCCCC3)nn2)c1)c1ccc(Br)o1 | 0.1 | 96.6 | 110.2 | 104.1 | 102.1 | 95.9
COc1cccc(CNC(=O)C(CC(C)C)NC(=O)c2ccccc2C)c1 (stereo not given) | 0.2 | 103.6 | 98.3 | 93.4 | 103.4 | 102.2
Cc1ccc(N(CC(=O)N2CCN(c3ccc(F)cc3)CC2)S(=O)(=O)c2c(C)noc2C)cc1 | -0.2 | 95.4 | 103.5 | 115.0 | 97.5 | 94.8
Cc1cc(NC(=O)c2ccno2)no1 | -0.1 | 155.6*[may fluoresce green] | 113.2 | 107.2 | 91.6 | 112.0
Cc1ccc(CCNS(=O)(=O)c2ccc(C)cc2)cc1 | -0.1 | 83.5 | 106.4 | 116.0 | 95.9 | 100.2
Cc1ccccc1NC(=O)COC(=O)c1cc(=O)c2ccccc2o1 | 0.2 | 159.4* | 103.1 | 116.7 | 115.2 | 151.2
COc1ccccc1/C=C/C(=O)N1CCc2cc(OC)c(OC)cc2C1C (stereo not given) | -0.1 | 102.9 | 102.2 | 85.7 | 108.4 | 104.8
c1ccc2c(NCC3CCCO3)nc(N3CCOCC3)nc2c1 (stereo not given) | 0.1 | u | u | 78.4 | 21.7*[may fluoresce violet] | 237.3*[may fluoresce violet]
N=c1oc2cc(O)ccc2cc1C(=O)Nc1ccc(F)cc1 | 0.2 | u | 19.4 | 71.8 | 41.0*[may fluoresce violet] | 835.9*[may fluoresce violet]
